Values joined by “and” are separate entries in the source; they are usually repeats but may differ in a detail not shown here. Equal entries are not always repeated. The whole screen tested about 5,500 compounds, of which about 2,000 (36%) were called active. About 18% were inconclusive and are not listed. Cut-off read from the data, not from the text of the source: active = normalized growth mostly below about 0.91 (no sharp cut-off); inconclusive = no clear call, values can overlap the other calls; inactive = mostly above about 0.92. The list shows a part of the results.
Test: chemical genetic growth profiling, strain panel (AID 1159580);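 note: tested at 20 µM; growth read once vehicle control cultures reached saturation at 30 °C; 1 = growth at the plate median or of vehicle wells; lower values mean less growth of the strain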
Conditions: S. cerevisiae deletion strains, growth OD

Measured: normalized growth

C#CCCCCCCCCCCCC(O)CC(O)COC(C)=O (stereo unspecified)
active: locus YAL021C, strain ccr4, hits give low values 0.766 | locus YAL026C, strain drs2, hits give low values 0.906 | locus YAL030W, strain snc1, hits give low values 0.526 | locus YBL061C, strain skt5, hits give low values 0.841 | locus YBR009C, strain hhf1, hits give low values 0.263 | locus YBR023C, strain chs3, hits give low values 0.756 | locus YBR279W, strain paf1, hits give low values 0.87 | locus YCL011C, strain gbp2, hits give low values 0.32 | locus YCL016C, strain dcc1, hits give low values 0.805 | locus YCL069W, strain vba3, hits give low values 0.852 | locus YDL005C, strain med2, hits give low values 0.103 | locus YDR101C, strain arx1, hits give low values 0.916 | locus YDR137W, strain rgp1, hits give low values 0.63 | locus YDR159W, strain sac3, hits give low values 0.289 | locus YDR195W, strain ref2 0.482 | locus YDR297W, strain sur2, hits give low values 0.571 | locus YDR318W, strain mcm21, hits give low values 0.889 | locus YDR335W, strain msn5, hits give low values 0.913 | locus YDR392W, strain spt3, hits give low values 0.21 | locus YEL003W, strain gim4, hits give low values 0.376 | locus YEL061C, strain CIN8 (second series), hits give low values 0.872 | locus YER015W, strain faa2, hits give low values 0.714 | locus YER016W, strain bim1, hits give low values 0.861 | locus YER155C, strain BEM2 (second series), hits give low values 0.461 | locus YGL078C, strain dbp3, hits give low values 0.881 | locus YGL086W, strain mad1, hits give low values 0.91 | locus YGL173C, strain kem1, hits give low values 0.539 | locus YGL227W, strain vid30, hits give low values 0.72 | locus YGL240W, strain doc1, hits give low values 0.727 | locus YGL253W, strain hxk2, hits give low values 0.788 | locus YHR027C, strain rpn1, hits give low values 0.82 | locus YHR142W, strain chs7, hits give low values 0.624 | locus YJL095W, strain BCK1 (second series), hits give low values 0.216 | locus YJL129C, strain trk1, hits give low values 0.213 | locus YJL164C, strain tpk1, hits give low values 0.258 | locus YJL166W, strain qcr8, hits give low values 0.283
inactive: locus YAL013W, strain DEP1, hits give low values 0.98 | locus YBR021W, strain FUR4, hits give low values 0.925 | locus YBR171W, strain sec66, hits give low values 0.962 | locus YBR229C, strain ROT2, hits give low values 0.982 | locus YBR231C, strain swc5, hits give low values 0.962 | locus YCL029C, strain bik1, hits give low values 0.954 | locus YCR088W, strain abp1, hits give low values 0.947 | locus YDL035C, strain GPR1, hits give low values 0.908 | locus YDL040C, strain nat1, hits give low values 0.973 | locus YDL074C, strain BRE1, hits give low values 0.857 | locus YDL101C, strain DUN1, hits give low values 0.975 | locus YDL134C, strain PPH21, hits give low values 0.972 | locus YDL185W, strain tfp1, hits give low values 0.963 | locus YDL192W, strain arf1, hits give low values 0.928 | locus YDR001C, strain nth1, hits give low values 0.999 | locus YDR069C, strain doa4, hits give low values 1.02 | locus YDR150W, strain NUM1, hits give low values 0.992 | locus YDR162C, strain NBP2, hits give low values 0.945 | locus YDR334W, strain swr1, hits give low values 1.04 | locus YDR388W, hits give low values 0.967 | locus YDR502C, strain sam2, hits give low values 0.923 | locus YEL037C, strain rad23, hits give low values 0.997 | locus YEL061C, strain CIN8, hits give low values 0.989 | locus YER110C, hits give low values 0.965 | locus YER111C, strain swi4, hits give low values 0.927 | locus YER155C, strain BEM2, hits give low values 0.988 | locus YER167W, strain BCK2, hits give low values 0.953 | locus YFR010W, strain ubp6, hits give low values 1.03 | locus YGL167C, strain pmr1, hits give low values 0.939 | locus YGL248W, strain PDE1, hits give low values 0.976 | locus YGR078C, strain PAC10, hits give low values 0.905 | locus YGR135W, strain pre9, hits give low values 0.918 | locus YGR229C, strain SMI1, hits give low values 0.954 | locus YGR252W, strain gcn5, hits give low values 0.831 | locus YHR013C, strain ard1, hits give low values 1.13 | locus YHR030C, strain SLT2, hits give low values 0.98 and 0.998 | locus YHR079C, strain IRE1 (second series), hits give low values 0.942 | locus YHR079C, strain IRE1, hits give low values 0.969 | locus YHR094C, strain hxt1, hits give low values 0.97 | locus YHR129C, strain ARP1, hits give low values 0.978 | locus YHR200W, strain rpn10, hits give low values 0.945 | locus YIL066C, strain RNR3, hits give low values 0.885 | locus YIL073C, strain SPO22, hits give low values 0.917 | locus YIL125W, strain kgd1, hits give low values 0.965 | locus YIR030C, strain dcg1, hits give low values 0.962 | locus YJL092W, strain hpr5, hits give low values 0.963 | locus YJL095W, strain BCK1, hits give low values 0.935 and 1 | locus YJL115W, strain asf1, hits give low values 0.975 | locus YJL134W, strain LCB3, hits give low values 0.997 | locus YJL154C, strain vps35, hits give low values 1.01 | locus YJL168C, strain set2, hits give low values 0.966 | locus YJL187C, strain SWE1 (second series), hits give low values 0.954 | locus YJR043C, strain POL32, hits give low values 0.897 | locus YJR066W, strain TOR1, hits give low values 0.957 | locus YJR075W, strain HOC1, hits give low values 0.947
